Bioassay records (PubChem)
uPA generation = blocks generation of uPA at the cell surface. cell surface uPA generation assay, qHTS. Potency, µM (series often up to 38.3 µM), most hits filed as inhibitors. 330,000 compounds, 0.31% hits; active = well fitted inhibition curve with a large enough effect; inconclusive = small, poorly fitted or top-dose-only effect; inactive = no such curve, though single readings can be large or run the other way; tested in mouse RAW 264.7 cells; note: nearly all actives have a fitted effect of over 55% in size
Giardia killer = Giardia lamblia killing; Giardia lamblia trophozoite viability; activity change, % at 7.66 µM, hits read low; 340,000 compounds, 0.15% hits; in the data active = activity change below about -80%; inconclusive = between about -30% and that limit;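 note: parasites exposed to compound for two days anaerobically before the ATP read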
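Luminescent ATP signal served as the viability read-out, measured 15-30 min after adding ATP detection reagent to trophozoites that had been incubated with compounds for 48 hrs at 37 deg C anaerobically at 100 cells/well.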
MCF10A rereplic = inducers of DNA re-replication in MCF 10A breast cells; MCF 10A DNA re-replication, Hoechst nuclear intensity, 48 h; Potency, µM (highest dose often 46.1 µM), actives largely listed as activators; 350,000 compounds, 2.9% hits; note: nearly all actives have a fitted effect of over 50% in size
SW480 rerep = induces DNA re-replication in SW480 colon adenocarcinoma cells. SW480 DNA re-replication, Hoechst DNA content imaging, 48 h. Potency, µM (top dose mostly 46.1 µM), most hits filed as activators. 340,000 compounds, 1.8% hits. AID 624297; note: nearly all actives have a fitted effect of over 55% in size
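Image-based read-out: total Hoechst fluorescence of nuclei (405 nm excitation, 500-530 nm emission), with hits raising the fraction of high-intensity nuclei. SW480 colon cells incubated 48 hr with compounds at 37 C.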
Each line names hits and unclear results; the compound was inactive in the other large screens. Most compounds without a hit are left out; they make up all but 4.3% or so of the library. Unless noted, calls come from the whole dose curve; as a rule, active = well fitted activation curve with a large enough effect; inconclusive = small, poorly fitted or top-dose-only effect; inactive = no such curve, though single readings can be large or run the other way.

CCOc1ccc(NS(=O)(=O)c2cnc(Cl)c(Cl)c2)cc1	MCF10A rereplic 4.11µM, SW480 rerep inconclusive
COc1ccc(N2CCN(C(=O)CSc3nnnn3-c3ccc4c(c3)OCCO4)CC2)cc1	MCF10A rereplic 16µM
Cc1ccc(-n2nnc(-c3nccn3C)n2)cc1	uPA generation 3.16µM, Giardia killer inconclusive
Cc1cc(C)c(C(N)=O)c(SCC(=O)c2cc(C)n(-c3cc(C)on3)c2C)n1	MCF10A rereplic 21µM, SW480 rerep inconclusive
Cc1cc(/C=C2\C(=N)N3N=CSC3=NC2=O)c(C)n1Cc1ccccc1	Giardia killer inconclusive, MCF10A rereplic 29µM
O=C1/C(=C/c2ccc(F)cc2)SC(=S)N1Nc1ncc(C(F)(F)F)cc1Cl	MCF10A rereplic 3.7µM, SW480 rerep inconclusive
Cc1ccc2nc(-c3ccccn3)c(NC3CCCC3)n2c1	MCF10A rereplic inconclusive, SW480 rerep 16µM
CCCCn1cnc2c(SCc3ccccc3)nc(N)nc21	none
Cc1ccc(S(=O)(=O)N2CCC[C@H]2C(=O)NC2=NCCS2)cc1	none
O=C1C(Cl)=C(N2CCCCC2)C(=O)C(Cl)=C1c1cnc(N2CCCCC2)s1	MCF10A rereplic 5.8µM, SW480 rerep 5.8µM
CCOc1ccc(C(=O)Nc2cccc3ncccc23)cc1Br	uPA generation inconclusive, MCF10A rereplic 0.581µM
CC(=O)Nc1cccc(OC(=O)COc2ccc(Br)cc2)c1	SW480 rerep 29.1µM
CC(C)(C)OC(=O)NCc1ccc(CNC(=O)c2[nH]cnc2C(=O)NC2CCN(C(=O)OC(C)(C)C)CC2)cc1	uPA generation inconclusive, MCF10A rereplic 18µM
CCOC(=O)c1ccc(NC(=O)C23CCC(C)(C(=O)O2)C3(C)C)cc1 (centres undefined)	none
Cc1cccc(C(=O)NNC(=O)c2csc(N3CCOCC3)n2)c1C	none
Cc1ccc(-c2nn3cnnc3c3ccccc23)cc1	none
CC1Cc2ccccc2N1S(=O)(=O)c1cccc(C(=O)N2Cc3ccccc3CC2C(N)=O)c1 (centres undefined)	uPA generation inconclusive
CC1CCN(S(=O)(=O)c2ccc3c(c2)oc(=O)n3CC(=O)NCc2ccc3c(c2)OCO3)CC1	none
CCCCN1C(=O)C(O)(CC(=O)c2ccco2)c2cc(Br)ccc21 (centres undefined)	uPA generation inconclusive, MCF10A rereplic inconclusive, SW480 rerep 15µM
O=C(O)c1ccc(/C=C/C(=O)c2ccc3c(c2)OCCCO3)cc1	Giardia killer inconclusive, MCF10A rereplic inconclusive, SW480 rerep 21µM
CN(C)/C=C/C(=O)c1cnc(-c2cccc(Cl)c2)s1	MCF10A rereplic 0.65µM
O=C(Nc1ccc(OCC(F)(F)C(F)F)c(C(F)(F)F)c1)c1ccc(Cl)cc1	MCF10A rereplic 23µM, SW480 rerep inconclusive
NC(=O)COC(=O)c1ccc(Cl)c(S(=O)(=O)N(Cc2ccccc2)c2ccc(Cl)cc2)c1	MCF10A rereplic inconclusive
Cc1ccc2nc3sc(C(=O)N4CCCc5ccccc54)c(N)c3cc2c1	MCF10A rereplic inconclusive, SW480 rerep 3.7µM (no result: uPA generation)
CN(C)c1ccc(NS(=O)(=O)c2cc3c4c(c2)CC(=O)N4CCC3)cc1	none
C[C@@H]1CN([C@H](C)CO)C(=O)c2cccc(NS(=O)(=O)c3ccccc3)c2O[C@H]1CN(C)C	none
CCOc1cc(OCC)c(C(=O)CCC(=O)O)cc1OCC	none (no result: uPA generation, Giardia killer)
COc1ccc(NC(=O)CCC(=O)c2cccs2)cc1S(=O)(=O)Nc1ccc(Cl)cc1	none
Cc1cc([N+](=O)[O-])ccc1P(=O)(O)c1ccc([N+](=O)[O-])cc1C	none
O=C(Nc1ccc(N2CCN(C(=O)c3ccccc3)CC2)cc1)c1ccc([N+](=O)[O-])o1	uPA generation inconclusive, Giardia killer -100, MCF10A rereplic inconclusive
CC(C)Oc1ccc(C(=O)/C=C2/C(=O)Nc3ccccc32)cc1	MCF10A rereplic inconclusive, SW480 rerep inconclusive
COc1ccc(-c2cc(=S)ss2)cc1	none (no result: uPA generation, Giardia killer)
O=C(NC1CCCC1)c1ccc(Cl)s1	none
COc1ccccc1/C=C/C=N/n1c(-c2ccccc2)n[nH]c1=S	none
CCCCn1c(-c2ccc(C(C)(C)C)cc2)nc2cc3[nH]c(=O)c(C(C)C)nc3cc21	MCF10A rereplic 18µM
COc1ccc(-n2c(N)c(C(=O)NCc3ccco3)c3nc4ccccc4nc32)c(OC)c1	MCF10A rereplic 7.08µM, SW480 rerep 2.06µM
Cc1ccc(CNC(=O)Cc2ccc(-n3c(=O)[nH]c4ccsc4c3=O)cc2)cc1	MCF10A rereplic 2.1µM, SW480 rerep 6.5µM
CNC(=O)c1c(NC(=O)C2=COCCO2)sc2c1CCC(C)C2 (centres undefined)	uPA generation inconclusive
CC1=CC(=O)N(c2cccc3c(N4C(=O)C=C(C)C4=O)cccc23)C1=O	MCF10A rereplic inconclusive, SW480 rerep 13µM
CN(C)c1nc(N)c2ncc(=S)[nH]c2n1	MCF10A rereplic 29µM, SW480 rerep inconclusive
COC(=O)c1ccc(-n2nnnc2SCC(=O)Nc2cc(OC)ccc2OC)cc1	none
COc1ccc(CC(=O)N/N=C/c2c(C)n(C)c3ccccc23)cc1OC	uPA generation inconclusive, MCF10A rereplic 7.3µM, SW480 rerep 15µM
CCCC(NS(=O)(=O)c1ccc(-c2ccc(=O)[nH]n2)s1)c1cccs1 (centres undefined)	SW480 rerep inconclusive
Cc1ccccc1C1c2[nH]c3ccccc3c2C[C@H]2C(=O)N(c3ccccc3C(=O)NCCN3CCOCC3)C(=O)N12 (some centres undefined)	uPA generation inconclusive, Giardia killer inconclusive, MCF10A rereplic inconclusive
c1ccc(CNc2ncnc3nc(N4CCOCC4)[nH]c23)cc1	none (no result: uPA generation, MCF10A rereplic, SW480 rerep)
CC(=O)Nc1ccc(S(=O)(=O)NCCOc2ccc(Cl)cc2C)cc1	none
CCOC(=O)c1sc(-c2ccc(C(F)(F)F)cc2)nc1O	MCF10A rereplic 16µM, SW480 rerep 16µM
Nc1ccc2c(c1Cl)C(=O)c1ccc(N)c(Cl)c1C2=O	none
O=C(Nc1ccnn1C1CCN(Cc2ccc(C#CCCO)cc2)CC1)c1cccc(F)c1	none
CC(C)(C)OC(=O)N1CCC(NC(=O)c2nc[nH]c2C(=O)NCc2ccccc2)CC1	none
CC[C@@H]1C(c2ccccc2)=NN(c2ccccc2)[C@H]1C(=O)N1CCOC1=O	MCF10A rereplic 23.1µM
CNC(=O)[C@]1(C(F)(F)F)C[C@H](CCC2CCCCC2)CCCO1	none (no result: uPA generation, MCF10A rereplic, SW480 rerep)
COc1ccc2c3c(cccc13)C(=O)CC2	none
COc1ccc2c(c1)CC(C(=O)Nc1ccc(Cl)cc1)/C(=N/O)O2 (centres undefined)	none
CC(=NO)c1ccc2c(c1)Cc1cc([N+](=O)[O-])ccc1-2	Giardia killer inconclusive
CCc1cccc(OCC(=O)Nc2ccccc2N2CCCC2)c1	MCF10A rereplic inconclusive
CCOc1ccc(N(C)S(=O)(=O)c2ccc(-c3cc(C)no3)s2)cc1	uPA generation inconclusive, MCF10A rereplic 4.6µM, SW480 rerep 9.2µM
